Records with an inconclusive call do not appear. Active and inactive are the calls of the source. Unless noted, calls come from the whole dose curve; as a rule, active = well fitted curve in the direction sought with a large enough effect in the repeat runs; inconclusive = weak or mixed curves; inactive = no such curve, though single readings can be large; an effect the other way counts as inactive or inconclusive.
Legend:
[1] = qHTS assay to identify small molecule agonists of H2AX (AID 1224845; active = well fitted activation curve with a large enough effect in the signal ratio in the repeat runs, not every such curve was filed as active; the % refers to the signal ratio; note: potency is the fitted concentration of half-maximal effect)
Method in brief: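 Phospho-H2AX Ser139 measured by HTRF (ex 320 nm; em 665 and 620 nm) after 24 hr antibody incubation. Compounds, 15 concentrations, 0.76% DMSO, were applied to CHO-K1 cells for 3hr at 37C before lysis.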

[2] = qHTS assay to identify small molecule agonists of the hypoxia (HIF-1) signaling pathway (AID 1224846; active = well fitted activation curve with a large enough effect in the signal ratio in the repeat runs, not every such curve was filed as active; the % refers to the signal ratio)
Method in brief: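 Cell line: CellSensor HRE-bla ME-180; 2,000 cells/well; 0.5% dialyzed FBS; 5 h preincubation; DMSO compound pin transfer; 17 h, 37C, 5% CO2; CCF4-AM added; bla FRET signal scored for activation.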

[3] = qHTS assay to identify small molecule agonists of H2AX - cell viability counter screen (AID 1224847; calls by dose curve;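 note: wild-type CHO-K1 cells; top concentration of the series differs between compounds; nearly all actives have a fitted effect of over 30% in size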)
Method in brief: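 After overnight plating of 1000 CHO-K1 cells per well, a 15-concentration compound series was applied for 3 hr at 37C. Luminescence from CellTiter-Glo, read following 30 min at room temperature, reflected cell viability.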

[4] = qHTS RealTime-Glo MT Cell Viability Assay in HepG2 cells - 24 hour (AID 1224867); note: nearly all actives have a fitted effect of over 50% in size; note: potency is the fitted concentration of half-maximal effect
Method in brief: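 Viability was tracked continuously by NanoLuc luminescence from prosubstrate reduced by living HepG2 cells, at successive time points over 40 h of compound exposure. Cells with reagent were preincubated 5 h at 37 °C before compound addition.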

[5] = qHTS RealTime-Glo MT Cell Viability Assay in HEK293 cells - 32 hour (AID 1224868); note: nearly all actives have a fitted effect of over 50% in size; note: potency is the fitted concentration of half-maximal effect; for activity change, negative = cytotoxic: top concentration of the series differs between compounds
Method in brief: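 Viability tracked continuously by luminescence as live cells reduce a prosubstrate for NanoLuc; HEK293 cells preincubated 5 h, compound-treated at 37 C, and read at 0, 8, 16, 24, 32 and 40 h.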

[6] = A CellTox Green Cytotoxicity Assay to monitor cytotoxicity in HEK293 cells - 0 hour (AID 1224869); note: nearly all actives have a fitted effect of over 50% in size
Method in brief: (§1)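 Nonlytic real-time cytotoxicity: HEK293 + CellTox Green reagent plated, 5 h preincubation, pintool compound addition (23 nL in DMSO), 37 C for 40 h, fluorescence measured at successive time points.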

[7] = qHTS RealTime-Glo MT Cell Viability Assay in HepG2 cells - 40 hour (AID 1224870); note: nearly all actives have a fitted effect of over 50% in size; note: potency is the fitted concentration of half-maximal effect
Method in brief: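 Real-time viability: cells seeded at 600 per well together with NanoLuc and cell-permeant prosubstrate, compounds added after 5 h incubation. Luminescence tracked at 0, 8, 16, 24, 32 and 40 h of exposure.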

[8] = A CellTox Green Cytotoxicity Assay to monitor cytotoxicity in HEK293 cells - 40 hour (AID 1224871); note: nearly all actives have a fitted effect of over 45% in size; note: potency is the fitted concentration of half-maximal effect
Method in brief: as §1

[9] = qHTS assay to identify small molecule antagonists of the estrogen related receptor (ERR) signaling pathway from Tox21 library (AID 1224848); note: nearly all actives have a fitted effect of over 50% in size
Method in brief: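 Reading was by luminescence 30 min after ONE-Glo addition. Before that, ERR cells at 2,000 per well had rested 6 h at 37 C/5% CO2 and then received pin-tooled compounds in DMSO for 18 h at 37 C.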

[10] = qHTS assay to identify small molecule agonists of the estrogen related receptor (ERR) signaling pathway from Tox21 library (AID 1224849; calls by dose curve; note: nearly all actives have a fitted effect of over 15% in size); conditions: ERR reporter cell line, ONE-Glo luciferase, 18 h; at 92.4 µM (top of the series) unless noted
Method in brief: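 ERR cells, 6 h pre-incubation 37 C/5% CO2; cpd in DMSO pinned; 18 h 37 C; ONE-Glo added, 30 min RT; luminescence read. Agonist mode, qHTS.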
% is set by controls: 0 for no effect and ±100 for the full control effect.

CCC(C)(C)C1CCC(O)CC1 (centres undefined)
inactive: Potency [1] | outcome [2] | Potency [3] | Potency [4] | Potency [5] | Potency [6] | Potency [7] | Potency [8]

O=C1NCCN1
inactive: Potency [1] | outcome [2] | Potency [3] | Potency [9] | activity change, positive = activation [10] 2.98% | Potency [6]

COc1cc2c(N3CCN(C(=O)Nc4ccc(OC(C)C)cc4)CC3)ncnc2cc1OCCCN1CCCCC1
inactive: Potency [1] | outcome [2] | Potency [3] | activity change, positive = activation [10] -32.4% [at 42.5 µM] | Potency [4] | Potency [6]
active: Potency [5] 9.52 µM

Cc1cc(O)c2c(O)c3c(O)cccc3cc2c1
inactive: Potency [1] | outcome [2] | Potency [3] | activity change, positive = activation [10] -25.3% [at 42.5 µM] | Potency [4] | Potency [5] | Potency [6]

CCOC(=O)c1ccccc1OC
inactive: Potency [1] | outcome [2] | Potency [3] | Potency [9] | activity change, positive = activation [10] -0.575% | Potency [5] | Potency [6] | Potency [7] | Potency [8]

C/C=C(\C)C(=O)OCCC(C)CCC=C(C)C (centres undefined)
inactive: Potency [1] | outcome [2] | Potency [3] | Potency [4] | Potency [5] | Potency [6] | Potency [7] | Potency [8]

CCCCCCCCCCCCCCCCBr
inactive: activation (H2AX phosphorylation) [1] -0.41% [at 31.6 µM] | activation [2] 0.309% [at 15.8 µM] | activity change, negative = cytotoxicity [3] 2.27% [at 31.6 µM] | activity, negative = inhibition [9] 8.88% [at 19 µM] | activity change, positive = activation [10] 4.62% [at 19 µM] | cytotoxicity [6] -1.2% [at 15.8 µM] | activity change, negative = cytotoxic [7] 2.22% [at 15.8 µM]

O=S(=O)(c1ccccc1)c1ccc(Cl)cc1
inactive: Potency [1] | outcome [2] | Potency [3] | activity change, positive = activation [10] -31.4% | Potency [4] | Potency [5] | Potency [6] | Potency [7] | Potency [8]

COc1ccc([C@@H]2Sc3ccccc3NC(=O)[C@@H]2O)cc1
inactive: Potency [1] | outcome [2] | Potency [3] | activity change, positive = activation [10] -18.7% [at 42.5 µM] | Potency [4] | Potency [6] | Potency [7]

CCCCCC=CCC=CCCCCCCCC(=O)OCC
inactive: outcome [2] | Potency [3] | Potency [4] | Potency [5] | Potency [6] | Potency [7] | Potency [8]
active: Potency [1] 55.2 µM

CO/N=C1\CN(c2nc3c(cc2F)c(=O)c(C(=O)O)cn3C2CC2)CC1CN (centres undefined)
inactive: Potency [1] | outcome [2] | Potency [3] | activity change, positive = activation [10] -26.9% [at 42.5 µM] | Potency [5] | Potency [6] | Potency [7] | Potency [8]

CCC(C)(O)CCC=C(C)C (centres undefined)
inactive: Potency [1] | outcome [2] | Potency [3] | Potency [4] | Potency [5] | Potency [6] | Potency [7] | Potency [8]

CCCOCCOCCO
inactive: Potency [1] | outcome [2] | Potency [3] | Potency [4] | Potency [6] | Potency [7] | Potency [8]

CC1(C)C2=CCCC(C)(C)[C@]23CC[C@H]1C3
inactive: Potency [1] | outcome [2] | Potency [3] | Potency [4] | Potency [6] | Potency [7]
active: Potency [8] 38.9 µM

CCCCCCCCCOC(C)=O
inactive: Potency [1] | outcome [2] | Potency [3] | Potency [4] | Potency [5] | Potency [6] | Potency [8]

O=C(O)c1ccc(CO)o1
inactive: Potency [1] | outcome [2] | Potency [3] | Potency [4] | Potency [5] | Potency [6] | Potency [8]

O=C(Nc1ccccc1)Nc1ccccc1
inactive: Potency [1] | outcome [2] | Potency [9] | Potency [4] | Potency [6] | Potency [7] | Potency [8]
active: activity change, positive = activation [10] 28.3%

CCCCCCCC/C=C\CCCCCCCC(=O)OC
inactive: Potency [1] | outcome [2] | Potency [3] | Potency [4] | Potency [6] | Potency [7] | Potency [8]

C=CCOC(=O)/C=C\C(=O)OCC=C
inactive: Potency [1] | outcome [2] | Potency [3] | Potency [6] | Potency [7] | Potency [8]

CC(Cl)C(Cl)Cl (centres undefined)
inactive: Potency [1] | outcome [2] | Potency [3] | Potency [4] | Potency [5] | Potency [7]

CCCCC(CC)COC(=O)COc1ccc(Cl)cc1C (centres undefined)
inactive: Potency [1] | outcome [2] | Potency [3] | Potency [4] | Potency [5] | Potency [6] | Potency [8]

ON(Cc1ccccc1)Cc1ccccc1
inactive: Potency [1] | outcome [2] | Potency [3] | Potency [4] | Potency [5] | Potency [6] | Potency [8]

O=C(O)c1cccc(O)c1
inactive: Potency [1] | outcome [2] | Potency [3] | Potency [4] | Potency [5] | Potency [6] | Potency [7] | Potency [8]

Cc1cnc(C)c(C)n1
inactive: Potency [1] | outcome [2] | Potency [3] | Potency [4] | Potency [6] | Potency [7] | Potency [8]

O=C(CCCCCCCCC#CI)Oc1ccccc1
active: Potency [4] 6.01 µM | Potency [7] 2.39 µM
inactive: Potency [1] | outcome [2] | Potency [3] | Potency [6]

CC(CCc1ccc2c(c1)OCO2)NN (centres undefined)
inactive: Potency [1] | outcome [2] | Potency [3] | Potency [5] | Potency [6] | Potency [7]

N#C/C(=C1\SCC(c2ccccc2Cl)S1)n1ccnc1 (centres undefined)
inactive: Potency [1] | outcome [2] | Potency [3] | Potency [4] | Potency [6] | Potency [8]
